Calls of active or inactive are those of the source. Unless noted, how the calls were made is not given here.

Assay [1] is described as follows: compounds binding Alexa647 anti-His antibody – biochemical, small-molecule microarray, 635 nm fluorescence, artefact control for SMM control protein annotation, primary screen (AID 1128).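 Further: score merges feature fluorescence with signal-to-noise for each printed compound spot.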 The settings on record: higher = more signal.
Assay [2] has as its system Human papillomavirus type 1a E7 protein (residues 1-88). In words: HPV1a E7 small-molecule binders, primary screen, biochemical, small-molecule microarray, residues 1-88, 635 nm (AID 1129). The settings on record: small-molecule microarray binding, fluorescence 635 nm; higher = more signal.
For assay [3], the target named is Focal adhesion kinase 1 (Homo sapiens) (UniProt Q05397). Put plainly: PTK2 protein binding on printed compound slides – biochemical, small-molecule microarray, 635/667 nm fluorescence, BSA, DTT, primary screen (AID 1130).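 Further: composite of spot emission at 667 nm and signal to noise over triplicate slides.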 The settings on record: 635 nm fluorescence, higher = more signal.
Sequence of Focal adhesion kinase 1 (Homo sapiens) (Q05397 whole entry, looked up): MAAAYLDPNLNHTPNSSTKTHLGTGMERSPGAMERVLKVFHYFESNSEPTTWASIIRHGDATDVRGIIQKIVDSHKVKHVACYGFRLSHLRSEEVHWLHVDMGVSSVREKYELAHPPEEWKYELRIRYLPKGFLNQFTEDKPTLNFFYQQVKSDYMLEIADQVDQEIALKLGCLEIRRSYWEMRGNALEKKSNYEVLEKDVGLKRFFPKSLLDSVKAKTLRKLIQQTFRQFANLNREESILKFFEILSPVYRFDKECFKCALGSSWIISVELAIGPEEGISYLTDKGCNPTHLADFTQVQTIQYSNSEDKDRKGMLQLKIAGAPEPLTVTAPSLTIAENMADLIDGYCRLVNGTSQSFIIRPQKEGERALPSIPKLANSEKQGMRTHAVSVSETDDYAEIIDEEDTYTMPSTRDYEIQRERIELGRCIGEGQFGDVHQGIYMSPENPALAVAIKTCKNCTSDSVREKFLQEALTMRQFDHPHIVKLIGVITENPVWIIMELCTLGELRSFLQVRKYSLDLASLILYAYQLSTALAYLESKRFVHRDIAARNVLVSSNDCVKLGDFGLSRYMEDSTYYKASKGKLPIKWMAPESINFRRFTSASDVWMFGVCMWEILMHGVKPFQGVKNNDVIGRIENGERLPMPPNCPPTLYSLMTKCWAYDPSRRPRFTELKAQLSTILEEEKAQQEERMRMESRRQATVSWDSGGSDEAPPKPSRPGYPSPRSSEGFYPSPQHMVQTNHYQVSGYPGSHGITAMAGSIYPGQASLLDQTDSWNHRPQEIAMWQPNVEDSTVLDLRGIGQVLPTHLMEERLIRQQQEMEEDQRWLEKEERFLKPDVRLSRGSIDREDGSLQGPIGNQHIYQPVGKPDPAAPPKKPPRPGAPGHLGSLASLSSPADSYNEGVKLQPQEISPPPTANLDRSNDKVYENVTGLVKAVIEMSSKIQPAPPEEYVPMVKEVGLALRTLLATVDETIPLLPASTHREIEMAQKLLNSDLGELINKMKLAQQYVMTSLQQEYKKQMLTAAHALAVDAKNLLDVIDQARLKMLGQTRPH
The test system of assay [4] is Fibrinogen (Alexa647-labelled). Put plainly: Alexa647-fibrinogen binding to printed small molecules – biochemical, small-molecule microarray, 635/667 nm fluorescence, artefact control for SMM control-protein annotation, profiling panel (AID 1131).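 Further: z-score merges 667 nm fluorescence with per-spot signal-to-noise over triplicate slides.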 The settings on record: fibrinogen-A647 binding fluorescence, higher = more signal.
In assay [5] the target is Follistatin (Homo sapiens) (UniProt P19883). In words: FST protein binding to printed compounds – biochemical, small-molecule microarray, 635/667 nm fluorescence, primary screen (AID 1132). The settings on record: 635 nm fluorescence, higher = more signal.
Sequence of Follistatin (Homo sapiens) (P19883 whole entry, looked up): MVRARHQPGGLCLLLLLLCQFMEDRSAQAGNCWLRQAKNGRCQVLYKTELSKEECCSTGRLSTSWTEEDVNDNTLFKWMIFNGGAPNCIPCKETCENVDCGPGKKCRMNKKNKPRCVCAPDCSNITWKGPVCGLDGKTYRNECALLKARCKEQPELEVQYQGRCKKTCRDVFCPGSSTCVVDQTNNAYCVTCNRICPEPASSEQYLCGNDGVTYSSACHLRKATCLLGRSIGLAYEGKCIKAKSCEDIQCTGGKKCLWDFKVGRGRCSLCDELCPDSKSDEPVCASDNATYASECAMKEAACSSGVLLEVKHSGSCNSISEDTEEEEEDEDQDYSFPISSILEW
Assay [6] has as its target Fibroblast growth factor 2 (Homo sapiens) (UniProt P09038). Put plainly: basic fibroblast growth factor binding to printed compounds – biochemical, small-molecule microarray, 635/667 nm fluorescence, primary screen (AID 1133). The settings on record: FGF2, fluorescence 635/667, higher = more signal.
Assay [7] is described as follows: JC-1 mitochondrial potential readout, lung cancer cells – cell-based, A549, JC-1 fluorescence, basal, 24 h, 100 nL, profiling panel (AID 1138).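 Further: A549 lung adenocarcinoma cells under basal conditions with no added stimulus; test concentration not given here.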 The settings on record: higher = more signal.
The subject of a further assay is Lefty1. In words: Lefty1 protein binding to printed compounds – biochemical, small-molecule microarray, 635/667 nm fluorescence, primary screen (AID 1139). The settings on record: fluorescence 635/667, higher = more signal.
For assay [8], the system named is wheat germ agglutinin (Triticum aestivum), Alexa647-labelled. In words: Alexa647-WGA lectin binding to printed small molecules – biochemical, small-molecule microarray, 635/667 nm fluorescence, artefact control for SMM control-protein annotation, profiling panel (AID 1140).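 Further: score merges 667 nm feature emission with signal to noise over triplicate slides.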 The settings on record: WGA-A647 binding, 635 nm fluorescence, higher = more signal.
Assay [9] deals with Luciferin 4-monooxygenase (Photinus pyralis) (UniProt P08659). In words: inhibition of purified Photinus pyralis luciferase – biochemical, luminescence, purified enzyme, 2006 set, primary screen (AID 1141).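 Further: cell-free assay with purified firefly luciferase at 100 ng per well in PBS; test concentration not given here.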 The settings on record: purified firefly luciferase, SteadyGlo luminescence, 30 min; higher = more signal, called active from +8 up or from −8 down.
Sequence of Luciferin 4-monooxygenase (Photinus pyralis) (P08659 whole entry, looked up): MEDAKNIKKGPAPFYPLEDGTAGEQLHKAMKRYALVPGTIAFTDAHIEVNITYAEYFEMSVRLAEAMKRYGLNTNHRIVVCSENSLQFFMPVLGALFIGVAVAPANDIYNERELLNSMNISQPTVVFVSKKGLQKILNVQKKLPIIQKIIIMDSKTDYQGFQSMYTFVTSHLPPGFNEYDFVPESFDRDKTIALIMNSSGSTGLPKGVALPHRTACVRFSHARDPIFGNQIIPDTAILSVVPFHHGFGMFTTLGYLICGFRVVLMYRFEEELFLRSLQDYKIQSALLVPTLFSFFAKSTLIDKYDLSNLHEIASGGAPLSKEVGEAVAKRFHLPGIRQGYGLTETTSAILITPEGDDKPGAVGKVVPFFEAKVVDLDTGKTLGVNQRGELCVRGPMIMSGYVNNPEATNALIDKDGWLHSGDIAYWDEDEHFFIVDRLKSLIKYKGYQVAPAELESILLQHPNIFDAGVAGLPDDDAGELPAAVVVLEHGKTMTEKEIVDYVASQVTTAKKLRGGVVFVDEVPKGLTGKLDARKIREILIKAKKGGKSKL
For assay [10], the system named is Wnt5a (protein binding on small-molecule microarray). In words: small molecules binding Wnt5a protein – biophysical, small-molecule microarray, 635/667 nm fluorescence, primary screen (AID 1142).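 Further: fluorescence read at 667 nm with signal to noise per printed feature.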 The settings on record: 635 nm fluorescence, higher = more signal.
The nature of assay [11]: ATP-based viability of Huh7 replicon cells – cell-based, CellTiter-Glo luminescence, basal, 48 h, cytotoxicity control for HCV replication inhibitor project, primary screen (AID 1143).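 Further: Huh7 hepatoma cells carrying a hepatitis C replication reporter with no stimulus; test concentration not given here.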 The settings on record: higher = more signal, called active from +8 up or from −8 down.
Assay [12] can be described thus: Pseudomonas biofilm growth suppression – PAO1 strain, BacTiter-Glo luminescence, LB-PBS, primary screen (AID 1144). The settings on record: P. aeruginosa PAO1 biofilm, 12 h, higher = more signal.
The nature of assay [13]: basal CRE-LacZ reporter activity in PC12 – cell-based, unstimulated, primary screen (AID 1145). The settings on record: no forskolin, luminescence, 4.5 h, higher = more signal, called active from +8 up or from −8 down.
The nature of assay [14]: forskolin-driven CRE-LacZ activity in PC12 – cell-based, CRE-LacZ reporter, forskolin-stimulated, primary screen (AID 1146).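 Further: PC12 cells with 6xCRE LacZ reporter stimulated by forskolin 10 µM; beta-galactosidase reporter signal reflecting CREB driven transcription.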 The settings on record: luminescence, 4.5 h, higher = more signal, called active from +8 up or from −8 down.
Assay [15] concerns the target Streptavidin (Streptomyces avidinii) (UniProt P22629). Put plainly: compounds binding control protein streptavidin – biophysical, small-molecule microarray, 635/667 nm fluorescence, artefact control for SMM compound annotation, primary screen (AID 1147).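 Further: signal reflects streptavidin binding to arrayed compounds as a control protein.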 The settings on record: higher = more signal.
Assay [16] in a line: probe aInhba binding on compound microarray – biochemical, small-molecule microarray, 635/667 nm fluorescence, primary screen (AID 1148).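 Further: score merges 667nm spot fluorescence with signal-to-noise for antibody binding to printed compounds.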 The settings on record: higher = more signal.
For assay [17], the target named is Torsin-1A (Homo sapiens) (UniProt O14656). Put plainly: TOR1A wild-type binding on microarray – cell lysate, small-molecule microarray, lysate, 635/667 nm, primary screen (AID 1149). The settings on record: COS7 hTOR1A-WT lysate, 635 nm fluorescence, higher = more signal.
Sequence of Torsin-1A (Homo sapiens) (O14656 whole entry, looked up): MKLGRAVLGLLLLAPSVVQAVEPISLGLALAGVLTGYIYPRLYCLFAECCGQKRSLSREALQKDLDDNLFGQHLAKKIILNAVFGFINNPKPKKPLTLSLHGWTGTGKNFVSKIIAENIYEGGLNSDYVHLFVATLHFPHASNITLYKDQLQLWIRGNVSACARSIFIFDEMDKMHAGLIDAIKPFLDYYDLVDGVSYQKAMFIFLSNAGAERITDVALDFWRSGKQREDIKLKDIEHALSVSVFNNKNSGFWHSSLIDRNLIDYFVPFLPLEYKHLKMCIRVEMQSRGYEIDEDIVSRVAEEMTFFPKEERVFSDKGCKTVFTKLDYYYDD
The target is the same in assay [18]. In words: torsin A mutant lysate binding on microarrays – cell lysate, small-molecule microarray, COS7 lysate, 635/667 nm fluorescence, primary screen (AID 1150).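 Further: score pools 667 nm emission and signal to noise measuring lysate protein binding.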 The settings on record: COS7 hTOR1A mutant lysate, 635 nm fluorescence, higher = more signal.
Assay [19] relates to Sonic hedgehog protein (Shh). Put plainly: Sonic hedgehog microarray binding compounds – biochemical, small-molecule microarray, 635/667 nm fluorescence, primary screen (AID 1151).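 Further: Shh protein binding to compounds spotted on small-molecule microarray slides; score combines spot fluorescence intensity with signal-to-noise across triplicate slides.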 The settings on record: 635 nm fluorescence, higher = more signal.

Sequence of Fibroblast growth factor 2 (Homo sapiens) (P09038 whole entry, looked up): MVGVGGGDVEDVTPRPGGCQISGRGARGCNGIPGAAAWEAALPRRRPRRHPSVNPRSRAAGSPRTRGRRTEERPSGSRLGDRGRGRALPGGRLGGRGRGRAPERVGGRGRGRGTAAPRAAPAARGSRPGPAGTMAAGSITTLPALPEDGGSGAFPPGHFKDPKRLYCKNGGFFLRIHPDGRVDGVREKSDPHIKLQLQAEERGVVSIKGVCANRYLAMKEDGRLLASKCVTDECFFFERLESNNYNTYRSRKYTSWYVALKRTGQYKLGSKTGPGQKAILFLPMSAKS
Sequence of Streptavidin (Streptomyces avidinii) (P22629 whole entry, looked up): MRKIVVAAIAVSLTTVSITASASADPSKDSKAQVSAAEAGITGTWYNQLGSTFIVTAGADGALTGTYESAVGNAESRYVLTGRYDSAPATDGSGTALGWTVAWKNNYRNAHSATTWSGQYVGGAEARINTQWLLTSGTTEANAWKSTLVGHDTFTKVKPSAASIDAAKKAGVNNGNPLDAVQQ

Consider `C=C(C)[C@@H]1CC=C(C(O)C2C=CC3C(=O)N(c4ccccc4)C(=O)C3N2Nc2ccccc2)CC1` (stereo not given in full), for which the composite z-score was determined as 0.858 in assay [1]; 1.24 in assay [2]; 0.0294 in assay [3]; 0.982 in assay [4]; 1.22 in [5]; 0.001 in [6]. The composite z-score came to 0.226 with Lefty1; 1.32 in [8]; 0.371 in [10]; 2.43 in assay [15]; 0.906 in assay [16]; 0.476 in the assay with Torsin-1A (Homo sapiens) [17]. Moreover, the composite z-score amounted to 0.579 with Torsin-1A (Homo sapiens) [18] and 0.456 in assay [19]. The z-score in [7] is -0.369; in [9], -1.24 (inactive); in [11], 0.0984 (inactive); in assay [12] it was -1.65 (inactive); in assay [13] it was 0.0569 (inactive); in [14] it was -0.0811 (inactive).
For the compound `CCN(CC)c1ccc(N2CC=CC34O[C@@H]5C=CCCOC(=O)C5[C@H]3C(=O)N(CCCCCCO)[C@@H]4C2=O)cc1` (stereo not given in full), the composite z-score in assay [1] is 1.43; in [2] it was 0.321; in assay [3] it was 0.899; in assay [4] it was -1.15; in assay [5], -0.372; in assay [6], -0.551. Moreover, the composite z-score in the assay with Lefty1 is 0.0079; in assay [8] it was 0.623; in assay [10], -0.212; in assay [15] it was -0.729; in assay [16], -0.209; with Torsin-1A (Homo sapiens) [17], 0.454. In addition, the composite z-score is 1.57 with Torsin-1A (Homo sapiens) [18] and -0.179 in [19]. For the same compound, the z-score in assay [7] is -0.115; in assay [9] it was -4.35 (inactive); in assay [11], -1.32 (inactive); in assay [12], -1.35 (inactive); in assay [13] it was -1.85 (inactive); in [14] it was -0.716 (inactive).
Take `CCOC(=O)C[C@H]1[C@H](OC(=O)c2ccc(C(=O)c3ccccc3)cc2)[C@@H](NC(=O)CC(C)C)c2cc(OCCCO)ccc2N1C(=O)c1ccc2ccccc2n1`: the composite z-score in [1] came to 1.35; in assay [2] it was 1.21; in assay [3], 0.0174; in assay [4] it was 0.989; in assay [5], 1.15; in [6], 0.94. For the same compound, the composite z-score in the assay with Lefty1 was 1.36; in assay [8], 0.61; in assay [10], 0.188; in assay [15], 1.22; in [16], -0.003; in the assay with Torsin-1A (Homo sapiens) [17] it was 0.396. Also, the composite z-score amounted to 0.15 with Torsin-1A (Homo sapiens) [18] and 1.27 in [19]. The z-score was 1.78 in assay [7]; 0.103 (inactive) in assay [9]; -0.772 (inactive) in [11]; -1.04 (inactive) in assay [12]; 0.469 (inactive) in assay [13]; -0.23 (inactive) in assay [14].
Consider `Cc1ccc(S[C@]2(C(=O)NCCCN(C)C)CC(=O)N(Cc3ccccc3C(F)(F)F)[C@@H]2c2ccc(CO)cc2)cc1`, for which the composite z-score was -1.09 in assay [1]; -0.935 in assay [2]; -0.157 in assay [3]; 0.109 in assay [4]; -0.85 in [5]; -0.45 in assay [6]. Also, the composite z-score in the assay on Lefty1 is -0.853; in assay [8], 0.427; in assay [10], -0.197; in [15], -0.0283; in assay [16], -0.0791; with Torsin-1A (Homo sapiens) [17], -0.544. Further, the composite z-score with Torsin-1A (Homo sapiens) [18] was 0.801; in assay [19], -0.548. Also, the z-score was 0.566 in assay [7]; -0.903 (inactive) in [9]; 0.312 (inactive) in assay [11]; 1.08 (inactive) in [12]; -0.295 (inactive) in assay [13]; 0.358 (inactive) in assay [14].
Consider `O=C(NC1CC1)[C@@H]1c2ccccc2C(=O)N(Cc2ccccc2Cl)[C@H]1c1ccc(CO)cc1`, for which the composite z-score was found to be 3.06 in assay [1]; 0.981 in assay [2]; 1.06 in assay [3]; 0.57 in assay [4]; 1.33 in [5]; 1.32 in [6]. The composite z-score in the assay on Lefty1 came to 0.233; in [8] it was 0.447; in assay [10] it was 0.201; in [15], 0.384; in [16], 0.225; in the assay with Torsin-1A (Homo sapiens) [17], 0.725. In addition, the results for the composite z-score (in the assay with Torsin-1A (Homo sapiens) [18]; in assay [19]) were 0.941 and 0.957, respectively. In addition, the z-score in assay [7] is 3.13; in [9] it was -1.44 (inactive); in assay [11], -2.67 (inactive); in assay [12], -0.764 (inactive); in assay [13] it was -0.0888 (inactive); in assay [14], -1.69 (inactive).
